Compound activity from PubChem BioAssay.
M1 PAM parental: nonselective activator or artifact in parental CHO-K1 calcium assay; activation, % at 3 µM; AID 602247; ATP EC20, Fluo-8 calcium fluorescence; 0% at ATP EC20, 100% at ATP max; hit rate 0.02% among 360,000;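 active means activation above the run cutoff, the mean activation of all test compounds plus 3 SD, cut at about 40% in these data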;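 further: peak over basal fluorescence ratio in a 140 s read after ATP addition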
CHRM4 antagonist: CHRM4 antagonism in calcium assay; P08173; CHO-hM4 cells, ACh EC80, Fluo-8 calcium fluorescence; inhibition, % at 3 µM; hit rate 0.73% among 360,000; AID 624125;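 active means inhibition above its plate's cutoff, the mean inhibition of sample wells plus 3 SD, cut at about 27% in these data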
Target sequence (P08173 whole entry, looked up): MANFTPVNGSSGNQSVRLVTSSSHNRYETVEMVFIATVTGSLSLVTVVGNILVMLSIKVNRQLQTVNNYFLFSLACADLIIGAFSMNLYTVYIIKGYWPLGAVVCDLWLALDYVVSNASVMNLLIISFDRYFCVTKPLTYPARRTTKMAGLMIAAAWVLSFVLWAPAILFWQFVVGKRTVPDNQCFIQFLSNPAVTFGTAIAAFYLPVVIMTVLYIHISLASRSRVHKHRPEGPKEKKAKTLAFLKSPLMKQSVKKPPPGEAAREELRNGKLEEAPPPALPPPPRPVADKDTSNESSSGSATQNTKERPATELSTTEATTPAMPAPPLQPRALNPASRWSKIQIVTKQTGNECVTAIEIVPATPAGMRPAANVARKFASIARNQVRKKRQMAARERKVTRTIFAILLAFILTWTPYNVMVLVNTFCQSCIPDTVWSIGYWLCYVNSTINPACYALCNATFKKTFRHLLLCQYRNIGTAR
CHO-K1 Ca antag: nonselective inhibitor or artifact in parental CHO-K1 cells; ATP-induced calcium, Fluo-8 fluorescence; inhibition, % at 3 µM; hit rate 0.6% among 360,000; AID 602250;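 active means inhibition above a per-plate cutoff, the plate's mean sample inhibition plus 3 SD, cut at about 24% in these data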
M4 PAM: positive allosteric modulators of human muscarinic M4 receptor | CHO-K1 hM4/Gqi5, Fluo-8 calcium fluorescence, ACh EC20; 0% = ACh EC20, 100% = maximal ACh | activation, % at 3 µM | hit rate 0.4% among 360,000 | AID 624126;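 active means activation above its plate's cutoff, the mean activation of sample wells plus 3 SD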
CHRM4 agonist: CHRM4 agonism in calcium assay. CHO-K1 hM4/Gqi5, Fluo-8 calcium fluorescence; vehicle 0%, full acetylcholine response 100%. hit rate 0.14% among 360,000. activation, % at 3 µM. AID 624127;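 active means activation above the run mean over all test wells plus 3 SD, cut at about 32% in these data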;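 further: peak over basal fluorescence ratio per well then scaled between controls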
M1 ag parental: counter-screen for M1 agonists: effect in parental CHO-K1 cells; Fluo-8 calcium fluorescence; scaled to maximal ATP response, vehicle zero; activation, % at 3 µM; hit rate 0.48% among 360,000; in the data active means activation above about 15%;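 further: untransfected CHO-K1 host cells lacking M1 receptor as counterscreen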
Each line names hits and unclear results; the compound was inactive in the other large screens. The list is not random: actives were taken first. Their share in the collection is about 2%.

CCc1ccc([C@H]2C[C@H]3[C@H]4C(=O)N(c5ccccc5)C(=O)[C@H]4CC(=O)[C@@H]3CN2S(=O)(=O)c2ccc(C)cc2)cc1	none
CCCCN1C(=O)C(=O)N(CC(=O)Nc2cc(Cl)ccc2OC)C1=O	M4 PAM 23.8
Fc1ccc(-c2nc3c(Cl)cc(C(F)(F)F)cn3c2Cc2cccc(Cl)c2)cc1	CHO-K1 Ca antag 33
c1ccc(C2[C@H]3CN(CC4CCCCC4)[C@H](c4ccccc4)C34CC2(c2cccnc2)C4)cc1 (some centres undefined)	CHRM4 antagonist 31.4
COc1ccc(CN(C)c2ccc(S(=O)(=O)N3CCN(C)CC3)cc2[N+](=O)[O-])cc1OC	CHO-K1 Ca antag 31, M1 ag parental 16
COc1cc(/C=C(/C#N)C(=O)NC(C)c2ccccc2)cc(OC)c1O (centres undefined)	CHRM4 agonist 33
O=C(O)CCC(=O)Nc1ccc(/C=C/C(=O)C2CC2)cc1	none
CC1(C)CN=C(NC2CCCCC2)S1	CHRM4 antagonist 43
O=C(O)c1ccc(N/N=C/C=C/c2ccc([N+](=O)[O-])o2)cc1	CHRM4 agonist 74.0
CC(NC(=O)/C(C#N)=C/c1ccc(C(=O)O)cc1)c1ccccc1 (centres undefined)	none
CC(=O)c1ccc(NC(=S)NCc2cccnc2)cc1	none
N#C/C(=C/c1ccc(N2CCCCCC2)o1)c1ccc(Cl)cc1	CHRM4 antagonist 27
COc1ccc(CN2CCC(N3CC(C)OC(C)C3)CC2)c(OC)c1OC (centres undefined)	none
Cc1ccc(CN2CCN(Cc3ccc4cccc(F)c4n3)CC2CCO)cc1 (centres undefined)	none
CCOC(=O)c1c(C)n(C)c2cc(-c3cccc(C(F)(F)F)c3)c(O)cc12	CHO-K1 Ca antag 27
S=C(Nc1ccc2c(c1)OCO2)N1CCN(Cc2ccco2)CC1	none
FC(F)(F)c1cc(Cl)c2nc(-c3ccco3)c(Cc3ccccc3C(F)(F)F)n2c1	CHRM4 antagonist 45
CCn1c(=O)n(CC(=O)Nc2ccc(F)cc2)c(=O)c2ccccc21	CHO-K1 Ca antag 29
CN(CC#CC(O)(c1ccccc1)c1ccccc1)C(C)(C)C	CHRM4 antagonist 92.1
CCc1nn(CCCC(=O)NCc2cc(Br)ccc2OC)c(=O)c2cc3occc3n12	none
Cc1ccc(C)c(Cn2c3ccccc3c3cnn(CC(=O)NCCCN4CCCCC4)c(=O)c32)c1	none
N#Cc1c(N(CCO)CCO)nc(N)c2c(N)nc3c(c12)CC(=O)N3CC1CCCO1 (centres undefined)	none
C=C1C(=O)c2sccc2C(c2ccc(OC)c(OC)c2)C1COC(C)=O (centres undefined)	CHRM4 antagonist 30.2
CCc1nc2ccccc2n1CC1CC1(Cl)Cl (centres undefined)	none
COc1cccc(C(=O)NCCS(=O)(=O)NC(C)CCc2ccccc2)c1 (centres undefined)	none
Cn1c(CN2CCCCC2)nc2cc(NS(=O)(=O)c3ccc(Cl)cc3)ccc21	CHRM4 agonist 43
Cc1nnc(C)c2c(C)n(Cc3ccc4c(c3)OCO4)c(C)c12	CHO-K1 Ca antag 23.8
CN(C)CCCNC(=S)NCC(c1ccc(Cl)cc1Cl)c1c[nH]c2ccccc12 (centres undefined)	CHRM4 antagonist 29
COc1cc(/C=C/C(O)=C/C(=O)/C=C/c2ccc(O)cc2)ccc1O	CHRM4 antagonist 27, CHRM4 agonist 50, M1 ag parental 17
COc1ccc(-c2csc3ncn(-c4ccccc4)c(=O)c23)cc1OC	none
COc1cc(NC(=O)COc2cccc3c2OC(C)(C)C3)cc(OC)c1OC	M1 ag parental 18
CCOc1ccccc1NC(=O)COC(=O)/C=C/c1cccs1	none
COc1cc(C(O)c2nc(-c3ccc(N(C)C)cc3)cs2)ccc1F (centres undefined)	CHRM4 agonist 40.7
C/C(CS(=O)(=O)c1ccc(Cl)c(Cl)c1)=N/NC(N)=S	none
COc1ccc2cc3cc(C(=O)N4CCN(c5ccccn5)CC4)oc3nc2c1	none
COCc1cc(CN2CCN(Cc3ccsc3)C(CCO)C2)ccc1OC (centres undefined)	none
Cc1cc(NC(=O)COC(=O)COc2ccc(Cl)c(C)c2)no1	none
Cc1ccc(C)c(N2CCN(C(=O)CCS(=O)(=O)c3ccc4c(c3)NC(=O)CO4)CC2)c1	M1 ag parental 16.6
CC(C)(C)NC(=O)C1(C)CCC(=O)N1CC(F)(F)F (centres undefined)	CHO-K1 Ca antag 23.7
